S1P2 agonist: S1P2 (human) receptor agonism; O95136; S1P2-expressing cell line, agonist reporter read-out; activation, % at 4.5 µM; 97,000 tested, 0.46% active; in the data active = activation above about 16%;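 note: 0% = vehicle low control and 100% = maximal reference agonist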
GALR2 ag: activates the human galanin receptor 2. AID 803. 140,000 tested, 0.48% active. activation, % (concentration not given with the values). O43603. GALR2-expressing cells, agonist activation read-out; in the data active = activation above about 5%, passing the limit was not always enough;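 note: 0% = vehicle buffer wells and 100% = reference agonist at full effect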
Target sequence (O43603 whole entry, looked up): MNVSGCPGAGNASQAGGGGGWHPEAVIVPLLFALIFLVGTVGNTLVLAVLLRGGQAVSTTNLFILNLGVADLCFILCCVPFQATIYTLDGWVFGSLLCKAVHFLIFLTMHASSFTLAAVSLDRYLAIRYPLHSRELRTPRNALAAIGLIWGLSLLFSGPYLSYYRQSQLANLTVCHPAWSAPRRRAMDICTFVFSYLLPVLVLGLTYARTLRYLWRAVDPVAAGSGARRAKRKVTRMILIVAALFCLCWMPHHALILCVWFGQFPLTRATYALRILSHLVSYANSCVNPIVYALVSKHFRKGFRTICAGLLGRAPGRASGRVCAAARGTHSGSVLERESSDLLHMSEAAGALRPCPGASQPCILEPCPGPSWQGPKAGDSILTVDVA
MRP reversal: MRP-mediated drug resistance reversal; H69AR cells + 2 uM doxorubicin, CellTiter-Glo, 72 h; differential viability (reversal), % at 10 µM; 85,000 tested, 0.04% active; AID 602;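 active = viability drop by adding the cancer drug above about 55%, with treated viability meeting a 40% cutoff, limit read from the data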;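 note: viability without doxorubicin minus viability with 2 µM doxorubicin for each compound; larger differential means the compound sensitizes cells more to doxorubicin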
S1P2 blocker: blocks the human S1P2 receptor. cell-based S1P2 antagonist assay, inhibition at 5 uM. 97,000 tested, 0.21% active. inhibition, % at 5 µM. O95136; in the data active = inhibition above about 45%;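 note: CRE beta-lactamase reporter cells expressing human S1P2 stimulated with S1P; 0% = agonist at EC80 alone and 100% = agonist plus reference antagonist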
MRP1 act: activates MRP-1; H69AR cells + doxorubicin, viability rescue, CellTiter-Glo; viability increase, % at 10 µM; 140,000 tested, 0.61% active;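 active = viability gain under doxorubicin at or above a set limit, the compound median plus 3 SD, cut at about 4.7% in these data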;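 note: MRP-1 overexpressing cells given doxorubicin 25 µM after compound pretreatment; 18-22 h compound pretreatment then 72 h with doxorubicin before readout; 0% = doxorubicin-only wells and 100% = vehicle-treated cells without doxorubicin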
GALR2 blocker: GALR2 (human) receptor antagonism | GALR2-expressing cells, antagonist mode | inhibition, % at 4 µM | 140,000 tested, 0.39% active;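 note: cells stimulated with galanin 1-16 at roughly its EC80; 0% = agonist challenge control and 100% = basal control without agonist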
GALR2 blk conf: confirmation of human galanin receptor 2 (GALR2) antagonists. shares compounds with GALR2 blocker. GALR2-expressing cells, antagonist mode, inhibition. inhibition, % at 4 µM. 480 tested, 60% active;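 note: cells stimulated with galanin at about its EC80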
BLA inhib ctr: beta-lactamase inhibition, GALR2 counterscreen | shares compounds with GALR2 blocker | CHO NFAT-BLA reporter, beta-lactamase FRET, thapsigargin-stimulated | inhibition, % at 4.2 µM | 480 tested, 36% active;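 active = inhibition above the mean inhibition across tested compounds plus 3 SD, cut at about 27% in these data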;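 note: 0% = 500 nM thapsigargin stimulated wells and 100% = unstimulated BSA only wells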
Active calls of the source: *; · = no result shown. Hits are enriched below; roughly 1.7% of the tested compounds scored in any of these assays. Cut-off read from the data, not from the text of the source, unless noted: active = inhibition above about 27%; inactive = the rest.

SMILES	S1P2 agonist	GALR2 ag	MRP reversal	S1P2 blocker	MRP1 act	GALR2 blocker	GALR2 blk conf	BLA inhib ctr
CC1(C)CC(=O)C2=C(C1)N(c1cccc(O)c1)C1=C(C2)C(=O)CC(C)(C)C1	0	2	49	26	-2	43*	25	25
CCOC(=O)C1=C(Cc2ccc(OC)cc2)C(=O)c2ccccc2C1=O	-14	-3	-1	33	-2	32*	20	17
Cc1ccc(NC(=O)C2Cc3ccccc3CN2C(=O)c2ccccc2)cc1Cl (configuration not stated)	·	-1	·	·	0	-6	·	·
N#C/C(=C/c1cccs1)c1nc2ccccc2[nH]1	·	0	·	·	-2	19	·	·
CCCCCOc1ccc(Br)cc1/C(C)=N/NC1=NCCN1	-6	0	1	21	-7	28*	8	28*
Cc1cccc(N2CCN(C(=O)Cc3ccc(-n4c(=O)[nH]c5ccsc5c4=O)cc3)CC2)c1C	·	0	·	·	3	-4	·	·
COc1ccc(CS(=O)(=O)/C(Cl)=C(/Cl)C(=O)Nc2ccc(OC)nc2)cc1	-14	-4	0	95*	-3	93*	92*	92*
C=CCn1nc([N+](=O)[O-])nc1Sc1cccc2cccnc12	·	-1	·	·	-5	31*	27	11
CC(C)Cc1nc2oc3c(N4CCN(C)CC4)ncnc3c2c2c1CCCC2	-4	-1	-3	16	-1	-4	·	·
COc1ccccc1-n1nc(C(=O)Nc2ccc3c(c2)OCO3)c2ccccc2c1=O	·	-2	-11	·	-2	42*	26	31*
CSc1nc(-c2ccccc2)nn1C(=O)c1ccc(C)cc1	-2	0	·	-4	-1	-9	·	·
CC1C/C(=C\c2cccnc2)C(=O)/C(=C/c2cccnc2)C1 (configuration not stated)	·	-1	·	·	-4	36*	44*	20
COc1ccc(NS(=O)(=O)c2cccc(Cl)c2)cc1S(=O)(=O)N1CCCCC1	·	0	·	·	-1	1	·	·
O=C1c2ccccc2C(=O)N1CCCc1nc2ccccc2c(=O)n1-c1cccnc1	-5	0	21	6	-2	-1	·	·
Nc1nc(Nc2cccc(F)c2)nc2ccccc12	·	-1	-18	·	-5	31*	24	13
CCCCC(=O)Nc1cccc(C(=O)N/N=C/c2ccc(OC)cc2OC)c1	·	-1	·	·	-3	5	·	·
O=C(CCl)N1N=C(c2ccco2)CC1c1cccs1 (configuration not stated)	·	-1	·	·	-5	29*	33*	18
CCn1cnc2c1c(=O)n(CC(=O)N1CCc3ccccc31)c(=O)n2Cc1ccccc1	-8	-2	3	19	2	13	·	·
c1ccc(CSc2nnc(SCc3ccccn3)s2)nc1	-7	-3	-10	12	-2	2	·	·
Cc1onc(-c2ccccc2)c1C(=O)Nc1nc2c(s1)CCCC2	-2	-1	-63	-9	-3	27*	8	4
C=CCn1c(C)cc(C(=O)Cn2ncc(Cl)c(Cl)c2=O)c1C	·	-2	·	·	-5	57*	46*	21
Oc1sc(C=Nc2ccc(F)cc2)c2ccccc12	-7	-2	·	27	-1	39*	27*	14
CCOC(=O)C1=C(CSc2nc(-c3ccccc3)ccc2C#N)OC(N)=C(C#N)C1c1cccnc1 (configuration not stated)	-8	-1	-2	6	-2	29*	30*	17
O=S(=O)(Nc1cc(C(F)(F)F)ccc1N1CCOCC1)c1ccc2ccccc2c1	·	-1	·	·	-3	5	·	·
Cc1ccc(S(=O)(=O)CC2CSc3nc4ccccc4n32)cc1 (configuration not stated)	-5	-1	·	58*	0	36*	29*	7
SMILES	S1P2 agonist	GALR2 ag	MRP reversal	S1P2 blocker	MRP1 act	GALR2 blocker	GALR2 blk conf	BLA inhib ctr
S=c1nc(-c2ccccc2Cl)n(Cc2cccnc2)c2c1CCCC2	·	1	·	·	-2	-7	·	·
Cc1nccn1-c1c2c(c(C#N)c3nc4ccccc4n13)CCC2	·	·	-11	·	·	·	·	·
CCCCN(C)CC(O)Cn1cc(/C=C/C(=O)c2cccs2)c2ccccc21 (configuration not stated)	·	1	·	·	-5	50*	29*	43*
Cc1ccc2cc(C#N)c(SCC(=O)N3CCCc4ccccc43)nc2c1C	-9	-2	·	6	-2	-2	·	·
Cc1ccc2cc(/C=N/Nc3nc4ccccc4[nH]3)c(Cl)nc2c1	·	-3	·	·	-7	98*	23	14
O=C(CSc1ccc(Cl)cc1)N1CCOCC1	-5	-2	6	-5	-1	29*	-2	-4
Clc1ccc(OCc2nc(-c3ccccn3)n[nH]2)cc1	-3	-2	-6	4	-6	9	·	·
Nc1nnc(SCC(=O)c2ccccc2)s1	-5	-2	-16	-11	-2	0	·	·
c1ccc(NCC2OCc3ccccc3CO2)cc1	·	-1	·	·	0	-5	·	·
O=C(/C=C/c1cn(CC(O)CN2CCCCCC2)c2ccccc12)c1cccs1 (configuration not stated)	·	2	·	·	-5	20	·	·
Cc1ccc(/C=C(\C#N)c2nc3ccccc3[nH]2)s1	-2	-3	·	-19	-1	30*	34*	21
Cn1c(-c2c(N)n(-c3ccccc3)c3nc4ccccc4nc23)nc2ccccc21	·	0	·	·	-3	33*	35*	47*
Cc1cccc(NC(=O)c2ccccc2NC(=O)C2CCCCC2)c1C	-3	-2	·	-8	-3	42*	10	16
Cc1cccc2sc(NC(=O)C3CCN(S(=O)(=O)c4cc([N+](=O)[O-])ccc4Cl)CC3)nc12	·	-1	·	·	-6	27*	22	21
O=C(CSc1nc(C2CCCCC2)n(-c2ccccc2)n1)NCC(F)(F)F	·	-1	·	·	-3	-3	·	·
Fc1ccc2[nH]c3c(N4CCN(c5ccccc5)CC4)ncnc3c2c1	·	0	-5	·	1	23	·	·
Cc1cc(C)cc(-c2nc(-c3ccncc3)no2)c1	-12	-4	14	-11	-1	0	·	·
O=C(CSc1ccc(-c2ccc(Cl)cc2)nn1)Nc1ccc2c(c1)OCCO2	·	-1	·	·	-2	8	·	·
COc1ccc(C(=O)Nc2cc(OC)ccc2OC)cc1	-2	-1	1	-6	-1	3	·	·
Cc1ccc(C2=Nc3ccccc3N(C(=O)c3ccccc3)C(C)C2)cc1 (configuration not stated)	·	1	·	·	-2	-7	·	·
Cc1ccc([N+](=O)[O-])cc1N(CC(=O)Nc1ccc(S(=O)(=O)Nc2cccc(C(F)(F)F)c2)cc1)S(C)(=O)=O	·	-1	·	·	-4	-8	·	·
CC(=O)c1c(C)[nH]c(C(=O)OCCCCN2C(=O)c3ccccc3C2=O)c1C	-2	0	0	63*	-3	32*	39*	7
Clc1ccc2nc(N3CCNCC3)nc(-c3ccccc3)c2c1	59*	24*	-1	2	-6	35*	30*	50*
